Hits are enriched below; roughly 5% of the tested compounds scored in any of these assays.
TbPYK inhibitor – T. brucei pyruvate kinase inhibition | TbPYK enzyme, Kinase-Glo Plus ATP luminescence, 45 min | Potency, µM (highest dose often 76.8 µM), actives largely listed as inhibitors | Q57TT1 | 410,000 compounds, 0.12% hits; further: nearly all actives have a fitted effect of over 50% in size
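Screened from lowest to highest concentration, compounds were pinned into TbPYK/substrate mixtures, and ADP (130 uM final) was added. Plates sat at room temperature for 45 min prior to Kinase-Glo Plus detection by luminescence.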
VACV mCherry inh – inhibitors of vaccinia virus infection (mCherry reporter signal) | Vaccinia virus mCherry reporter infection, fluorescence | Potency, µM (highest dose often 36.5 µM), most hits filed as inhibitors | AID 720579 | 310,000 compounds, 0.63% hits; calls by dose curve; tested in A549 cells; further: nearly all actives have a fitted effect of over 35% in size
LmPK inh – blocks Leishmania mexicana pyruvate kinase activity; Q27686; purified LmPK, Kinase-Glo ATP luminescence, 1 h; Potency, µM (highest dose often 57.5 µM), usual class: inhibitors; 290,000 compounds, 0.37% hits; AID 1721
Target sequence (Q27686 whole entry, looked up): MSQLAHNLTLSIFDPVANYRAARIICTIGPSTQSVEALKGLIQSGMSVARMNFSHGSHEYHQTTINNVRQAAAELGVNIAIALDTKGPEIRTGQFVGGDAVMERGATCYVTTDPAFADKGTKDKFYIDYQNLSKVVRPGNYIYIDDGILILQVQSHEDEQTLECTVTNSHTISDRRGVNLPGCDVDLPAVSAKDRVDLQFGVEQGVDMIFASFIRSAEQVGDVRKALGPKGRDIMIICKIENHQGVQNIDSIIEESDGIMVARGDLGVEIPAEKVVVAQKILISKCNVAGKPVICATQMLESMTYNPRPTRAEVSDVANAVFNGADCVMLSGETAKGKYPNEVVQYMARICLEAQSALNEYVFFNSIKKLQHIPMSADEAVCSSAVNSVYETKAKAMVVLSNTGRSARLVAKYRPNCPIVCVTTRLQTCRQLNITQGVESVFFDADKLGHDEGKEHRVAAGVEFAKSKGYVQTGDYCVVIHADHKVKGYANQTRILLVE
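In 50 mM imidazole pH 7.2 with 7 mM MgCl2, LmPK (0.1 nM) turned over PEP (0.5 mM) and ADP (0.1 mM) for 1 h at room temperature. Luciferase read-out of ATP.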
HCMV inh – blocks human cytomegalovirus replication; HFF cells, HCMV-luciferase reporter, 72 h; hits give low values; 410,000 compounds, 4.5% hits; activity change, negative = inhibition, % at 57.5 µM; in the data active means activity change below about -60%; inconclusive means no clear call, values can overlap the other calls; inactive means above about -39%
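Two compound doses tested in HFFs infected with HCMV-luciferase, MOI 1 PFU/cell, 72 h at 37C. Lysate luminescence read with OneGlo; data normalized against buffer-only and 10uM Salinomycin inhibitor controls.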
VACV Venus inh – inhibitors of vaccinia virus (Venus reporter); 330,000 compounds, 0.46% hits; Potency, µM (titrated, usually from 36.5 µM), actives largely listed as inhibitors; Vaccinia virus Venus reporter expression, fluorescence; AID 720580; calls by dose curve; tested in A549 cells; further: nearly all actives have a fitted effect of over 30% in size
Of the large screens only hits and unclear results are named; the others gave an inactive call. Unless noted, the call rests on the fitted dose curve; in most records, active means well fitted curve in the direction sought with a large enough effect; inconclusive means small, poorly fitted or top-dose-only effect, or another doubt; inactive means no such curve, though single readings can be large; an effect the other way counts as inactive or inconclusive.

Cc1ccc(NC(=O)N2CCN(c3ccc(Cl)c(Cl)c3)CC2)cc1	HCMV inh -62 (no result: LmPK inh)
CCN1C(=O)C(CC(=O)Nc2cccc(C(C)=O)c2)S/C1=N\c1ccccn1 (stereo not given)	none
Cc1c(-c2cccc(Cl)c2)nc2ccccc2c1C(=O)OC/C(O)=C(\C#N)c1nc2ccccc2[nH]1	HCMV inh -81.8
CCCCOc1ccc(C(C)NC(=O)CCS(=O)(=O)Cc2ccccc2F)cc1 (stereo not given)	HCMV inh -66
CC1=C(C(=O)N2CCCCCC2)CC(CC(=O)NC2CCCCC2)C(=O)N1CCC1=CCCCC1 (stereo not given)	none (no result: LmPK inh)
COc1cc(NS(=O)(=O)c2ccc(-c3cc(C)no3)cc2)cc(OC)c1	VACV mCherry inh inconclusive, HCMV inh -85, VACV Venus inh inconclusive (no result: LmPK inh)
CCc1c(C#N)sc(C(N)=O)c1CC	HCMV inh -74
CC(Sc1ccccc1)C(=O)N1CCN(S(=O)(=O)c2ccccc2)CC1 (stereo not given)	HCMV inh -62.7
O=C(c1cccc(C(F)(F)F)c1)C1CCCN(C(=O)c2cc(C3CC3)[nH]n2)C1 (stereo not given)	HCMV inh -67 (no result: VACV mCherry inh, VACV Venus inh)
Cc1nc(N2CCOCC2)c2c(C(=O)Nc3cccc(C(F)(F)F)c3)c(C)oc2n1	none (no result: LmPK inh)
CC1(O)CCC(C(C)(C)O)CC1 (stereo not given)	none (no result: VACV mCherry inh, LmPK inh, HCMV inh, VACV Venus inh)
CCOC(=O)[C@@H]1[C@H]2COc3cc(OC)ccc3[C@@H]2N2C(=O)N(c3ccc(Cl)cc3)C(=O)[C@]12C	none (no result: LmPK inh)
Cc1ccc2nc(SCC(=O)Nc3ccccc3N3CCOCC3)c(C#N)cc2c1	VACV mCherry inh inconclusive, HCMV inh inconclusive, VACV Venus inh inconclusive
COc1ccccc1NC(=O)c1sc2nc(-c3cc4ccccc4oc3=O)[nH]c(=O)c2c1C	none (no result: LmPK inh)
CCCCc1nc(NCc2ccccc2)c(C#N)c2c1COC(C)(C)C2	none (no result: VACV mCherry inh)
CCCOc1ccc(/C=C2\SC(N)=NC2=O)cc1OC	none (no result: VACV mCherry inh, VACV Venus inh)
COc1ccc(CCNC(=S)N2CCN(S(=O)(=O)c3ccc(C)cc3)CC2)cc1	HCMV inh -98.0, VACV Venus inh inconclusive (no result: LmPK inh)
COc1ccc(-c2nn(-c3ccccc3)cc2/C=N/Nc2cccc(C(=O)O)c2)cc1	HCMV inh -61
O=C(CCN1C(=O)c2ccccc2S1(=O)=O)Nc1ccc2c(c1)OCCO2	none
CCN1C(=O)[C@H]2[C@H]3CN=C(SCc4ccc(C#N)cc4)N3[C@@](CC)(C(=O)OC)[C@H]2C1=O	none (no result: LmPK inh)
Cn1cc(-c2cnc3c(NC=O)cc(-c4cccc(C(F)(F)F)c4)cn23)cn1	VACV mCherry inh 10µM, VACV Venus inh inconclusive (no result: LmPK inh)
COc1ccc(C(=O)OC(C)C(=O)NC2CCCCC2C)cc1S(=O)(=O)N1CCOCC1 (stereo not given)	HCMV inh -98.0 (no result: LmPK inh)
COc1cc2c(cc1OC)C1C(=O)c3ccc4c(c3OC1CO2)CC(C(C)C)O4 (stereo not given)	VACV mCherry inh inconclusive, HCMV inh -96.1 (no result: LmPK inh)
Cc1cccc(NC(=O)C2CCN(S(=O)(=O)c3ccc4c(c3)OCCO4)CC2)n1	HCMV inh inconclusive (no result: LmPK inh)
CN1CCc2c(sc(N)c2C(=O)c2ccc(Cl)cc2)C1	none
NNC(=O)CSc1cccc2cccnc12	none
COc1ccc(NS(=O)(=O)c2ccc(C(=O)N3CCC(C)CC3)cc2)cc1	HCMV inh -66.2 (no result: LmPK inh)
COc1ccc(NS(=O)(=O)c2cc(NC(=O)c3cccnc3Cl)ccc2N2CCCC2)cc1	none (no result: VACV mCherry inh, VACV Venus inh)
COc1ccc(NS(=O)(=O)c2cc(NC(=O)C3CC3)ccc2N2CCCCC2)cc1	HCMV inh -101.0
CCOc1ccccc1N(C)C(=O)Cn1nc(Cc2cccnc2)c2ccccc2c1=O	HCMV inh -72.0 (no result: LmPK inh)
O=c1cc2c(nn1Cc1cccc(Cl)c1)-c1ccccc1CC2	none
Cc1ccc(CSc2nnc3ccc(-c4ccncc4)nn23)cc1	HCMV inh -60 (no result: VACV mCherry inh, VACV Venus inh)
CC(C)(CCO)Nc1ncnc2onc(-c3ccc(F)cc3)c12	HCMV inh -64.0
C1=NCCc2c1[nH]c1ccccc21	HCMV inh -94.9 (no result: LmPK inh)
CC(=O)Nc1cc(-c2cccnc2)cn2c(-c3cccc(C(F)(F)F)c3)cnc12	VACV mCherry inh 10µM, HCMV inh -62.0, VACV Venus inh 12.6µM (no result: LmPK inh)
O=C(CN1C(=O)c2ccccc2S1(=O)=O)NC1CCCCCC1	HCMV inh -74.5
N#C/C(=C/c1ccc(N2CCOCC2)o1)c1ccc(Br)cc1	TbPYK inhibitor 25µM (no result: VACV mCherry inh)
COc1cccc(/C=N/NC(=O)c2c(C)nc3ccc(Cl)cn23)c1O	VACV mCherry inh 3.2µM, HCMV inh -99, VACV Venus inh inconclusive
CCOc1ccccc1NC(=S)NC(=O)C1CCCCC1	none
CCc1ccc(NC(=O)C2(c3cccs3)CCOCC2)cc1	none (no result: LmPK inh)
Cc1ccc(S(=O)(=O)N(C)C)cc1NC(=S)NC(C)CCC(C)C (stereo not given)	none
CCOC(=O)C1CCN(C(=O)c2cccnc2Oc2ccc(Cl)cc2)CC1	none (no result: VACV mCherry inh, VACV Venus inh)
O=C(NCc1ccco1)c1nc2c(nnn2Cc2ccccc2Cl)c(=O)[nH]1	VACV mCherry inh 13µM, HCMV inh -98, VACV Venus inh 11µM
CC1Cc2ccccc2N1C(=O)CN1C(=O)NC2(CCCCC2)C1=O (stereo not given)	none (no result: VACV mCherry inh, LmPK inh, VACV Venus inh)
COc1cc(OC)cc(-c2nc3ccccc3c(=O)o2)c1	none (no result: VACV mCherry inh)
COc1ccc(CNC(=O)c2cn(Cc3ccc(OC(C)=O)cc3)c(=O)s2)cc1	none (no result: LmPK inh)
CN(C)CCCNCC(=O)Nc1ccccc1N1CCOCC1	none
Cc1ccc(NC(=O)c2cc(NC(=O)c3ccco3)ccc2N2CCCCC2)cc1	HCMV inh -63.7
CCc1ccccc1Nc1nc(N)nc(COC(=O)CCS(=O)(=O)c2ccccc2)n1	none (no result: LmPK inh)
O=C(CSc1oc(-c2ccco2)nc1S(=O)(=O)c1ccc(Cl)cc1)NCC1CCCO1 (stereo not given)	HCMV inh -66
Cc1ccc(CNC(=O)Cc2ccc(-c3ccccc3)cc2)cc1	VACV mCherry inh inconclusive, VACV Venus inh inconclusive
CC1CCc2cc(F)ccc2N1C(=O)CSc1nnc2c(n1)[nH]c1ccccc12 (stereo not given)	HCMV inh -76
CN(C(=S)NC(=O)Cc1ccccc1)c1ccccc1	HCMV inh -67
Cc1ccc(CN2CCC(c3cc(-c4ccc(Cl)cc4)n[nH]3)CC2)cc1	HCMV inh -98.7
